Data on 20 compounds can be found in paper PMC11062922 (Nature Chemical Biology, 2023).

Read-outs that look alike come from different tables or passages of the source.

Common to all, as to design: species or system human, MV4-11 + K-562 + COLO205 + SK-N-BE2 + OVCAR-8
One assay has as its system CDC7. Particulars: read-out: apparent Kd, compound concentrations: 100 nM and 1000 nM (sheet 'Samples'), n = 1.
The next assay deals with MAPKAPK2. Particulars: read-out: apparent Kd, n = 1.
The next assay relates to NLK. To be noted: read-out: apparent Kd, compound concentrations: 100 nM and 1000 nM (sheet 'Samples'), n = 1.
The subject of a further assay is PRKCB. Particulars: read-out: apparent Kd, n = 1.
A further assay has as its system ATR. To be noted: read-out: apparent Kd, n = 1.
The subject of the next assay is FRK. To be noted: read-out: apparent Kd, n = 1.
The subject of another assay is JAK2. To be noted: read-out: apparent Kd, n = 1.
A further assay concerns ACAD11. To be noted: read-out: apparent Kd, n = 1.
Another assay relates to FGFR1. Particulars: read-out: apparent Kd, n = 1.
A further assay relates to ULK3. To be noted: read-out: apparent Kd, compound concentrations: 100 nM and 1000 nM (sheet 'Samples'), n = 1.
A further assay concerns CDK5. Particulars: read-out: apparent Kd, compound concentrations: 100 nM and 1000 nM (sheet 'Samples'), n = 1.
For a further assay, the system named is IRAK4. Particulars: read-out: apparent Kd, compound concentrations: 100 nM and 1000 nM (sheet 'Samples'), n = 1.
The next assay relates to JAK1. To be noted: read-out: apparent Kd; compound concentrations: 100 nM and 1000 nM (sheet 'Samples'), CATDS: 1.7272230930398098E-2; n = 1.
For the next assay, the system named is MAP4K1. Particulars: read-out: apparent Kd, n = 1.
The subject of a further assay is STK26. Particulars: read-out: apparent Kd, compound concentrations: 100 nM and 1000 nM (sheet 'Samples'), n = 1.
The next assay concerns CDK6. Particulars: read-out: apparent Kd, compound concentrations: 100 nM and 1000 nM (sheet 'Samples'), n = 1.
For another assay, the system named is NQO2. Particulars: read-out: apparent Kd, compound concentrations: 100 nM and 1000 nM (sheet 'Samples'), n = 1.
A further assay has as its system MAP2K1. Particulars: read-out: apparent Kd, n = 1.
The subject of another assay is PIK3CA. To be noted: read-out: apparent Kd, compound concentrations: 100 nM and 1000 nM (sheet 'Samples'), n = 1.
Setting [1] is: compound concentrations:100 nM and 1000 nM (sheet 'Samples').

Take `CCn1c(-c2nonc2N)nc2c(-c3ccccc3)ncc(OCCCN)c21.CCn1c(-c2nonc2N)nc2c(-c3ccccc3)ncc(OCCCN)c21.O=C(O)C(F)(F)F.O=C(O)C(F)(F)F` [GSK260205A]: the potency estimated from few doses was 714 nM in the assay on CDC7 (CATDS: 3.6033754639237303E-2); 74.4 nM with MAPKAPK2 (compound concentrations: 100 nM and 1000 nM (sheet 'Samples'), CATDS: 0.102958619201112); 162 nM with NLK (CATDS: 6.7931350663373802E-2).
Turning to `CCn1c(-c2nonc2N)nc2c(C#CC(C)(C)O)nc(OCCN)cc21.CCn1c(-c2nonc2N)nc2c(C#CC(C)(C)O)nc(OCCN)cc21.Cl.Cl` [GSK902056A], the potency estimated from few doses in the assay on PRKCB (setting [1]) is 1980 nM.
For the compound `CN1C[C@@H]2Cn3c(c(C4=C(c5cn(C)c6ccccc56)C(=O)NC4=O)c4ccccc43)C[C@H]2C1.Cl` [RO0320234-001], the potency estimated from few doses in the assay on ATR (setting [1]) is 438 nM; in the assay with FRK (setting [1]) it was 290 nM; in the assay on PRKCB (compound concentrations: 100 nM and 1000 nM (sheet 'Samples'), CATDS: 3.7076657703329602E-2) it was 28.4 nM.
With `Clc1cc(Cl)cc(Nc2ccnc(Nc3cc(Cl)cc(Cl)c3)n2)c1` [GSK175726A], the potency estimated from few doses in the assay on ATR (compound concentrations: 100 nM and 1000 nM (sheet 'Samples'), CATDS: 1.4419933534352201E-2) was 267 nM; in the assay on FRK (compound concentrations: 100 nM and 1000 nM (sheet 'Samples'), CATDS: 1.3675373024535401E-2), 305 nM; with JAK2 (compound concentrations: 100 nM and 1000 nM (sheet 'Samples'), CATDS: 2.01521439750539E-2) it was 131 nM.
For `NCCNS(=O)(=O)c1ccc(-c2ccnc3[nH]ccc23)cc1` [GSK977617A], the potency estimated from few doses in the assay on FRK (setting [1]) was 832 nM.
Regarding `CCOC(=O)N1CCC(n2cnc(-c3ccc(F)cc3)c2-c2ccnc(N)n2)CC1` [SB-219952], the potency estimated from few doses is 1330 nM in the assay on ACAD11 (compound concentrations: 100 nM and 1000 nM (sheet 'Samples'), CATDS: 8.6091938729062605E-3); 1280 nM in the assay with FGFR1 (compound concentrations: 100 nM and 1000 nM (sheet 'Samples'), CATDS: 8.7030488552416706E-3); 1050 nM with FRK (compound concentrations: 100 nM and 1000 nM (sheet 'Samples'), CATDS: 9.3147950048740498E-3); 60.7 nM in the assay on MAPKAPK2 (compound concentrations: 100 nM and 1000 nM (sheet 'Samples'), CATDS: 4.5642459422858099E-2); 72.7 nM in the assay with NLK (CATDS: 4.0230749785041403E-2); 1430 nM with ULK3 (CATDS: 8.4106356024223894E-3).
In the case of `COc1ccc(Nc2ncc(C#N)c(Nc3ccccc3C(N)=O)n2)cc1N1CCN(C)CC1.Cl` [GSK1558669A], the potency estimated from few doses is 85 nM with CDK5 (CATDS: 1.3495473564992901E-2); 74.1 nM in the assay on FGFR1 (compound concentrations: 100 nM and 1000 nM (sheet 'Samples'), CATDS: 1.43157906499466E-2); 148 nM in the assay on IRAK4 (CATDS: 1.0871423307460401E-2); 49.5 nM in the assay with JAK1; 270 nM in the assay on MAP4K1 (compound concentrations: 100 nM and 1000 nM (sheet 'Samples'), CATDS: 8.9293608568362503E-3); 1650 nM with STK26 (CATDS: 6.0521031511701004E-3). The potency estimated from few doses with ULK3 (CATDS: 2.8443328776369899E-2) is 20 nM.
With `Cl.ON=C1CCc2cc(-c3nc(C4CCNCC4)[nH]c3-c3ccncc3)ccc21` [SB-614067-R], the potency estimated from few doses with MAPKAPK2 (setting [1]) is 874 nM.
Turning to `Cl.Cl.NCC(C(=O)Nc1cc(Br)c(-c2ccnc3[nH]ccc23)s1)c1ccccc1.NCC(C(=O)Nc1cc(Br)c(-c2ccnc3[nH]ccc23)s1)c1ccccc1` (stereo not shown) [GSK1269851A], the potency estimated from few doses in the assay with ACAD11 (setting [1]) is 1260 nM; with ATR (setting [1]) it was 889 nM; with FGFR1 (setting [1]), 1730 nM; in the assay with FRK (setting [1]), 846 nM.
For `Fc1ccc(-c2c(-c3ccncc3)[nH]c3cccnc23)cc1` [RO1153853-000], in the assay on MAPKAPK2 (compound concentrations: 100 nM and 1000 nM (sheet 'Samples'), CATDS: 8.5753103075807094E-2), the potency estimated from few doses was 373 nM.
With `CCn1c(-c2nonc2N)nc2c(C#CC(C)(C)O)nc(O[C@@H](CN)c3ccccc3)cc21.O=C(O)C(F)(F)F` [GSK1007102B], the potency estimated from few doses in the assay with PRKCB (setting [1]) is 111 nM.
Regarding `COc1ccc(Nc2nccc(-c3ccc(NC(=O)c4cc5cc(F)ccc5[nH]4)cc3)n2)cc1` [GSK1229496A], the potency estimated from few doses with JAK2 (compound concentrations: 100 nM and 1000 nM (sheet 'Samples'), CATDS: 0.41035402481259398) was 584 nM.
With `CN(C)CCNC(=O)Nc1ccc(N(C)c2ccnc(Nc3ccc(CS(C)(=O)=O)cc3)n2)cc1.Cl` [GW830900A], the potency estimated from few doses with JAK2 (setting [1]) is 1050 nM.
In the case of `CCN(CC)Cc1ccc(Nc2nccc(-c3cnn4ncccc34)n2)cc1` [GW780056X], the results for the potency estimated from few doses in the assay with CDK6 (CATDS: 6.8164228175802102E-2) and with NQO2 (CATDS: 3.67642918881117E-2) were 83.2 nM and 274 nM, respectively.
As for `CS(=O)(=O)Nc1ccc(-c2ccnc3[nH]ccc23)cc1` [GSK993273A], the potency estimated from few doses in the assay on ACAD11 (setting [1]) is 1040 nM; in the assay on MAP2K1 (setting [1]) it was 1720 nM.
For the compound `O=C(O)C(F)(F)F.O=c1[nH]ccc2nc(N[C@@H]3CCNC3)nc(Nc3ccc4c(c3)S(=O)(=O)CC4)c12` [GSK2181306A], the potency estimated from few doses is 145 nM in the assay with ACAD11 (compound concentrations: 100 nM and 1000 nM (sheet 'Samples'), CATDS: 2.2275059319964801E-2); 57.1 nM with CDC7 (CATDS: 3.8653220202105501E-2); 571 nM in the assay with CDK5 (CATDS: 1.15516504850929E-2); 781 nM in the assay with JAK2 (compound concentrations: 100 nM and 1000 nM (sheet 'Samples'), CATDS: 1.0295673104193499E-2); 947 nM in the assay on MAP2K1 (compound concentrations: 100 nM and 1000 nM (sheet 'Samples'), CATDS: 9.6647970877986305E-3); 536 nM in the assay on MAP4K1 (compound concentrations: 100 nM and 1000 nM (sheet 'Samples'), CATDS: 1.18408436386705E-2). Besides, in the assay on ULK3 (CATDS: 1.2312862576378401E-2), the potency estimated from few doses is 487 nM.
In the case of `O=C1N=C(NCCCc2ccccc2)S/C1=C\c1ccc2ncccc2c1` [RO4493941-000], in the assay on PIK3CA (CATDS: 0.11301780685695401), the potency estimated from few doses was 241 nM.
Take `COc1ccc(-c2cc3c(N)ncnc3o2)cc1` [GW642138X]: the figures for the potency estimated from few doses in the assay on CDK6 (CATDS: 0.103985986158265), with IRAK4 (CATDS: 9.7145824911744297E-2) and in the assay on STK26 (CATDS: 0.100922192371782) were 1700 nM, 1950 nM and 1800 nM, respectively.
Regarding `c1ccc(-c2n[nH]cc2Nc2ccnc3ccccc23)nc1` [GW694077X], the potency estimated from few doses with ACAD11 (compound concentrations: 100 nM and 1000 nM (sheet 'Samples'), CATDS: 2.4414312635225699E-2) was 1600 nM; in the assay on NQO2 (CATDS: 2.8699790095599101E-2), 903 nM; with PIK3CA (CATDS: 4.8537913419409703E-2), 212 nM.
Turning to `O=C(O)C(F)(F)F.O=c1[nH]ccc2nc(N[C@@H]3CCNC3)nc(Nc3cc(Cl)cc(Cl)c3)c12` [GSK2188764A], the potency estimated from few doses with MAP4K1 (setting [1]) was 1030 nM.
